Rows were chosen to be rich in hits. Some 0.54% of all compounds tested hit in one or more screens of this group.
mIDH1 inhibitor = human IDH1 R132H inhibition. O75874. actives 0.093% (n = 390,000). Potency, µM (doses to about 76.6 µM), for the others: top-dose activity change, negative = inhibition, usual class: inhibitors. IDH1-R132H enzyme, NADPH consumption, diaphorase/resazurin fluorescence; active = well fitted inhibition curve with a large enough effect; also: potency is read from the fitted curve at half-maximal effect; % is scaled to controls: 0 for no effect and ±100 for the full control effect; nearly all actives have a fitted effect of over 65% in size
Target sequence (O75874 whole entry R132H, stated change not applied): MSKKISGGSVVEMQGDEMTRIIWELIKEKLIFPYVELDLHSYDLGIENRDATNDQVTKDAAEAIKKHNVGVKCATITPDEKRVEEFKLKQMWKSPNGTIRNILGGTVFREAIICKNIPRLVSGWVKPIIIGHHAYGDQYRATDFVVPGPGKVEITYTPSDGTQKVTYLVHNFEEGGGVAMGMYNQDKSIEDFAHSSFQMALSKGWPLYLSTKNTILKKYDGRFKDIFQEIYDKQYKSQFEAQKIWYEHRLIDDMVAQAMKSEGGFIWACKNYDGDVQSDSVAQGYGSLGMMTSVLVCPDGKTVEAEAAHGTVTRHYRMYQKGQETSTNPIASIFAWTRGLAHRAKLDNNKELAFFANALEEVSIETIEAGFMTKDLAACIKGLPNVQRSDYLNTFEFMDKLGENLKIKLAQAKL
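IDH1-R132H (0.5 ug/mL) preincubated 30 min with compound, then NADPH (0.016 mM) and alpha-KG (2 mM) added; 80 min at RT, pH 7.5. Remaining NADPH coupled via diaphorase/resazurin to fluorescence (540/590 nm); concentration-response curves normalized to no-enzyme control.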
Menin-MLL TR inh = inhibitors of human menin-MLL interaction, mutant MLL peptide. O00255. Menin + Texas Red MLL mutant peptide, fluorescence polarization. Potency, µM (doses to about 61.6 µM), inactives show top-dose FP activity change, negative = inhibition, usual class: inhibitors. actives 0.23% (n = 270,000); active = well fitted inhibition curve with a large enough effect in the polarisation, with a control signal flat, not every such curve was filed as active; the % refers to the polarisation; also: potency is read from the fitted curve at half-maximal effect; % of control where 0% means no effect
Menin-MLL FL inh = menin-MLL binding inhibition, fluorescein peptide. 290,000 tested, under 10 active. Fluorescence polarization, fluorescein-MLL peptide displacement from menin. FP activity change, % at 61.4 µM. AID 1766; active = well fitted curve in the direction sought with a large enough effect in the polarisation, not every such curve was filed as active; the % refers to the polarisation; also: % of control where 0% means no effect
CXXC DNA block = inhibitors of human MLL CXXC domain-DNA interaction. MLL-CXXC / FITC-HOXA9 DNA fluorescence polarization. Potency, µM (series often up to 115 µM), for the others: at the top dose activity change, negative = inhibition, usual class: inhibitors. Q03164. actives 0.037% (n = 290,000); active = well fitted inhibition curve with a large enough effect in the polarisation, with a control signal flat, not every such curve was filed as active; the % refers to the polarisation; also: potency is read from the fitted curve at half-maximal effect
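Fluorescence polarization: 7 uM MLL-CXXC (stock) preincubated 5 min with compounds, then 50 nM fluorescein-HOX-A9 DNA (stock) added; 30 min ambient. Buffer 50 mM Tris-HCl pH 7.5, 50 mM NaCl, 1 mM DTT, 0.05% BSA.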
pAkt inh = Akt phosphorylation inhibition. actives 0.32% (n = 360,000). activity change, % for hits at 50 µM. Neuro2A IGF-stimulated pAkt S473 HTRF, 20 min; active compounds read low; in the data active = activity change below about -80%; also: % is scaled to controls: 0 for no effect and ±100 for the full control effect
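Single-point screen (50 µM final compound) in Neuro2A cells stimulated 20 min with 6 nM IGF at 37 deg C. After lysis, Ser473-phosphorylated Akt read by HTRF (ex 330 nm, em 615/665 nm) as the 665/615 ratio.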
LDHA block = inhibitors of human lactate dehydrogenase A | AID 1347041 | actives 0.15% (n = 480,000) | purified LDHA, NADH/diaphorase-resazurin fluorescence; active compounds read low | P00338 | activity change, % (values are at about 110 or 230 µM); in the data active = activity change below about -30%;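 also: plate controls were DMSO wells for no effect and wells without enzyme for full effect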
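Remaining NADH was detected by diaphorase (0.133 mg/mL) converting 37 µM resazurin to fluorescent resorufin, read at 0 and 20 minutes. The preceding 5-minute room-temperature reaction used 2 nM LDHA, 0.2 mM sodium pyruvate and 0.06 mM NADH at pH 7.4.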
An asterisk follows results filed as active.

How did Cc1cc(C)c(S(=O)(=O)NCCC(=O)Nc2nccs2)c(C)c1 do in these assays?
LDHA block: 6.9

What do the screens show for `CC(=O)Nc1ccc(N(C)C)cc1[N+](=O)[O-]`?
mIDH1 inhibitor: -2.5%; Menin-MLL TR inh: 3.3%; Menin-MLL FL inh: 0.3; CXXC DNA block: -1.5%; pAkt inh: -109.3%*; LDHA block: 15.7

Results for COC(=O)c1ccc(CNCC(=O)Nc2ccc(C(=O)OC)cc2)cc1 ?
mIDH1 inhibitor: -12.0%; Menin-MLL TR inh: -7.4%; Menin-MLL FL inh: 0.2; CXXC DNA block: 7.9%; pAkt inh: inactive; LDHA block: -1.2

What do the screens show for `CC(C)CN1CCN(CCc2ccccc2)CC1`?
LDHA block: 1.9

How did CCOC(=O)CSC1=C(C#N)C(c2ccccc2OCC)C(C(=O)OCC)C(=O)N1 (configuration not stated) do in these assays?
mIDH1 inhibitor: 5.7%; Menin-MLL TR inh: -22.8%; Menin-MLL FL inh: 3.5; CXXC DNA block: 4.3%; pAkt inh: inactive; LDHA block: 0.1

How did CCCOc1ccc2ccccc2c1/C=C(/C#N)c1nc2ccccc2[nH]1 do in these assays?
LDHA block: 13.4

What do the screens show for `CCOc1ccc2oc(=O)cc(CN3CCOCC3)c2c1`?
mIDH1 inhibitor: 5.5%; Menin-MLL TR inh: 20.3%; Menin-MLL FL inh: 7.3; CXXC DNA block: 16.2%; pAkt inh: inactive; LDHA block: -8.0

What do the screens show for `Cc1cc(N2CCOCC2)nc(SCc2ccc(Cl)cc2Cl)n1`?
mIDH1 inhibitor: -2.1%; Menin-MLL TR inh: 11.3%; Menin-MLL FL inh: 6.9; CXXC DNA block: -2.1%; pAkt inh: -109.9%*; LDHA block: -3.0

What do the screens show for `COc1cc(OC)cc(C(=O)NCCNC(=O)c2cn(C)c3ccccc23)c1`?
LDHA block: 7.2

Results for CCCOc1cccc(C(=O)Nc2ccc3oc(-c4cccnc4)nc3c2)c1 ?
LDHA block: -3.3

What do the screens show for `O=C(Nc1ccon1)c1ccc(S(=O)(=O)N2CCCCCC2)cc1`?
mIDH1 inhibitor: -2.3%; Menin-MLL TR inh: -7.8%; Menin-MLL FL inh: 2.4; CXXC DNA block: -0.8%; pAkt inh: -115.9%*; LDHA block: -1.8

What do the screens show for `Cc1ccc(Cl)cc1NC(=O)Nc1cn(CC(C)C)c(=O)c2ccccc12`?
mIDH1 inhibitor: 41.4%; LDHA block: -39.9*

How did Cc1cc(C(C)(C)C)ccc1OCCOCCN1CCCC1 do in these assays?
mIDH1 inhibitor: 5.9%; Menin-MLL TR inh: -6.4%; Menin-MLL FL inh: 4.4; CXXC DNA block: -5.0%; pAkt inh: inactive; LDHA block: -11.0

How did COC(=O)N/N=C/c1ccc([N+](=O)[O-])o1 do in these assays?
mIDH1 inhibitor: -5.9%; Menin-MLL TR inh: -0.2%; Menin-MLL FL inh: -1.1; CXXC DNA block: -4.9%; pAkt inh: -114.8%*; LDHA block: 10.3

Results for CC1(C)Cc2c(C#N)c(NCc3ccco3)nc(-c3ccco3)c2CO1 ?
mIDH1 inhibitor: 3.2%; Menin-MLL TR inh: -8.4%; Menin-MLL FL inh: inconclusive; CXXC DNA block: 3.7%; pAkt inh: -88.8%*; LDHA block: 1.3

Results for Cc1cc(F)ccc1S(=O)(=O)Nc1ccccc1C(=O)Nc1ccccc1-c1nc2ccccc2[nH]1 ?
mIDH1 inhibitor: -2.6%; Menin-MLL TR inh: 14.1µM*; Menin-MLL FL inh: 14.3; CXXC DNA block: 6.5%; pAkt inh: inactive; LDHA block: -1.5

Results for Cc1cccn2c(=O)cc(CSc3ccccc3NC(=O)c3ccccc3Cl)nc12 ?
LDHA block: -32.3*

Results for CNc1snc(C)c1C(=O)NCCc1cc(OC)ccc1OC ?
LDHA block: -1.9

What do the screens show for `O=C1NC[C@H](Cc2ccc(O)cc2)N(C[C@@H]2CCCN2C[C@H](Cc2ccc(O)cc2)N2C[C@H](Cc3ccccc3)N(CC3CCCCCC3)C(=O)C2=O)C1=O`?
pAkt inh: inactive; LDHA block: -2.4

What do the screens show for `Cc1ccc(C)c(-c2cc(C)ncc2C)c1`?
LDHA block: -30.5*

How did CC1=C(C(=O)N2CCOCC2)C(c2ccc(F)c(Br)c2)C2=C(CCCC2=O)N1 (configuration not stated) do in these assays?
LDHA block: -8.1

How did CC(=O)c1c(C)nc(C)nc1NC(=O)C(C)C do in these assays?
mIDH1 inhibitor: -1.0%; Menin-MLL TR inh: -9.4%; Menin-MLL FL inh: 9.4; CXXC DNA block: -10.2%; pAkt inh: -124.3%*; LDHA block: -3.9

What do the screens show for `Cc1coc(C)c1C(=O)CC1(O)C(=O)N(Cc2ccccc2)c2ccccc21` (configuration not stated)?
mIDH1 inhibitor: 0.5%; Menin-MLL TR inh: -0.3%; Menin-MLL FL inh: -0.6; CXXC DNA block: 0.2%; pAkt inh: -95.0%*; LDHA block: 1.8

What do the screens show for `CC(NC(=O)c1ccc(S(=O)(=O)N(C)C)cc1)c1ccc(-n2ccnc2)cc1` (configuration not stated)?
mIDH1 inhibitor: 0.0%; Menin-MLL TR inh: 4.8%; Menin-MLL FL inh: 1.7; CXXC DNA block: -2.1%; pAkt inh: inactive; LDHA block: -15.5

How did COc1cccc(C2C(C#N)=C(N)OC3=C2C(=O)CC(c2ccco2)C3)c1OCc1ccc(F)cc1 (configuration not stated) do in these assays?
mIDH1 inhibitor: 8.4%; Menin-MLL TR inh: inconclusive; Menin-MLL FL inh: 9.2; CXXC DNA block: 6.4%; pAkt inh: inactive; LDHA block: 0.5

How did CCn1c(=O)c(=O)n(CC(=O)NCCN2CCN(c3cccc(Cl)c3)CC2)c2ccccc21 do in these assays?
LDHA block: 1.9

How did N#CC(C(=O)NCc1ccccc1)c1nc2ccccc2nc1N1CCCC1 (configuration not stated) do in these assays?
mIDH1 inhibitor: 1.7%; Menin-MLL TR inh: 9.0%; Menin-MLL FL inh: inconclusive; CXXC DNA block: inconclusive; pAkt inh: -84.5%*; LDHA block: 0.7

What do the screens show for `CCCOc1cccc(C(=O)Nc2cc(NC(=O)c3ccco3)ccc2OC)c1`?
mIDH1 inhibitor: 1.5%; Menin-MLL TR inh: 16.4%; Menin-MLL FL inh: 2.0; CXXC DNA block: 2.4%; pAkt inh: -107.4%*; LDHA block: 4.2

What do the screens show for `C[N+](C)(C)CCOC(=O)C1(c2ccccc2)CCCC1`?
mIDH1 inhibitor: 11.8%; Menin-MLL TR inh: -3.6%; Menin-MLL FL inh: -0.7; CXXC DNA block: 8.4%; pAkt inh: inactive; LDHA block: -12.4

What do the screens show for `Cc1ncc(-c2ccc(S(=O)(=O)Nc3ccc(C)c(C)c3)cc2)o1`?
LDHA block: 17.7

What do the screens show for `Cn1ccnc1Sc1cc(C(=N)N)ccn1`?
LDHA block: -4.1

What do the screens show for `C=C(C)COc1ccc2c(C)c(CC(=O)NCCc3ccc(S(N)(=O)=O)cc3)c(=O)oc2c1`?
LDHA block: 4.4

Bioassay records from PubChem.
